In PubChem BioAssay (Tox21):
Values joined by “and” are separate entries in the source; they are usually repeats but may differ in a detail not shown here. Equal entries are not always repeated. Inconclusive results are not listed. Active and inactive are the calls of the source. Unless noted, calls follow the shape of the dose curve; as a rule, active = well fitted curve in the direction sought with a large enough effect in the repeat runs; inconclusive = weak or mixed curves; inactive = no such curve, though single readings can be large; an effect the other way counts as inactive or inconclusive.

Legend:
[1] = qHTS assay to identify small molecule antagonists of the glucocorticoid receptor (GR) signaling pathway - cell viability counter screen (AID 720693); also: nearly all actives have a fitted effect of over 55% in size
[2] = qHTS assay for identifying genotoxic compounds that show differential cytotoxicity against isogenic chicken DT40 cell lines with known DNA damage response pathways - wild type cell line (AID 743012); also: nearly all actives have a fitted effect of over 60% in size; also: potency is read from the fitted curve at half-maximal effect
Method in brief: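 Cytotoxicity in repair-proficient parental chicken DT40 cells serves as the comparator for Rad54/Ku70- and Rev3-deficient lines. Cells were exposed to compounds for 40 h at 37 C/5% CO2, and ATP-based luminescence (CellTiter-Glo) measured viability.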

[3] = qHTS assay for identifying genotoxic compounds that show differential cytotoxicity against isogenic chicken DT40 cell lines with known DNA damage response pathways - Rev3 mutant cell line (AID 743014); also: nearly all actives have a fitted effect of over 55% in size; also: potency is read from the fitted curve at half-maximal effect
[4] = qHTS assay for identifying genotoxic compounds that show differential cytotoxicity against isogenic chicken DT40 cell lines with known DNA damage response pathways - Rad54/Ku70 mutant cell line (AID 743015); also: nearly all actives have a fitted effect of over 60% in size; also: potency is read from the fitted curve at half-maximal effect
[5] = qHTS assay to identify small molecule antagonists of the androgen receptor (AR) signaling pathway - cell viability counter screen (AID 743033; also: nearly all actives have a fitted effect of over 45% in size; also: potency is read from the fitted curve at half-maximal effect)
[6] = target: Androgen receptor (Homo sapiens) (UniProt P10275); assay: qHTS assay to identify small molecule antagonists of the androgen receptor (AR) signaling pathway (AID 743035; active = well fitted inhibition curve with a large enough effect in the signal ratio in the repeat runs, not every such curve was filed as active; the % refers to the signal ratio)
Sequence of Androgen receptor (Homo sapiens) (P10275 whole entry, looked up): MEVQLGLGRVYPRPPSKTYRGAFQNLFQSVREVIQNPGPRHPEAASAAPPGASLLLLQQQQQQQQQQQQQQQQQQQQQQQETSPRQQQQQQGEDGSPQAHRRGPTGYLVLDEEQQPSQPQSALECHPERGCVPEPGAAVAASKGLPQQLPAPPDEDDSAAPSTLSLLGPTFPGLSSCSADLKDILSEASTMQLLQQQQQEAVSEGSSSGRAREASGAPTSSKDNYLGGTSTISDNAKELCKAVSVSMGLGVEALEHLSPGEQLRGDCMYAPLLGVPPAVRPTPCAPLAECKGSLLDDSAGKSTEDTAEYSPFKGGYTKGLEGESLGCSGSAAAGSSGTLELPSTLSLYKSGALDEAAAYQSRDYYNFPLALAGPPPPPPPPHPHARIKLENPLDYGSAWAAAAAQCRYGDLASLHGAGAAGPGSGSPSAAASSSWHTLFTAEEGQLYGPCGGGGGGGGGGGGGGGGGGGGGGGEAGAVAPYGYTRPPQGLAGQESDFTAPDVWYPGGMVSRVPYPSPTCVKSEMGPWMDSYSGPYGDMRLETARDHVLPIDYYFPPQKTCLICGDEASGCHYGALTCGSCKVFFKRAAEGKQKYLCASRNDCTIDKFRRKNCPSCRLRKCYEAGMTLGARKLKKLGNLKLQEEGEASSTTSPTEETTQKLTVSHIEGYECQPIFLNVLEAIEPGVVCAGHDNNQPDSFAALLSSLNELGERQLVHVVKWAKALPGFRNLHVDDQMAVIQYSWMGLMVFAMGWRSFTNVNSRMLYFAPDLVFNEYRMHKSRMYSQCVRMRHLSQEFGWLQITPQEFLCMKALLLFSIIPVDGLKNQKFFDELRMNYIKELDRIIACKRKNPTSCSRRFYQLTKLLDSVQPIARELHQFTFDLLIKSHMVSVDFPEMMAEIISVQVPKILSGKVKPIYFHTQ
Method in brief: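 Steps: seed AR-UAS-bla GripTite HEK293 cells, incubate 4 h at 37C; pin in test compound, then add agonist R1881; incubate 16 h at 37C; add LiveBLAzer B/G FRET substrate, 2 h at room temperature; read fluorescence.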

[7] = target: Androgen receptor (Homo sapiens) (UniProt P10275); assay: qHTS assay to identify small molecule agonists of the androgen receptor (AR) signaling pathway (AID 743036; active = well fitted activation curve with a large enough effect in the signal ratio in the repeat runs, with a control signal flat, not every such curve was filed as active; the % refers to the signal ratio)
Method in brief: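 AR-bla HEK293 cells, 2,000/well; 4 h preincubation 37C/5% CO2; compound (DMSO) 16 h at 37C; LiveBLAzer B/G FRET substrate 2 h RT; fluorescence intensity read-out.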

[8] = target: Androgen receptor (Homo sapiens) (UniProt P10275); assay: qHTS assay to identify small molecule agonists of the androgen receptor (AR) signaling pathway using the MDA cell line (AID 743040; also: nearly all actives have a fitted effect of over 20% in size)
Method in brief: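 Agonist activity is measured as luciferase luminescence in human MDA-kb2 cells whose MMTV reporter responds to both AR and GR. Compounds in DMSO incubate 16 h at 37C, 0% CO2, and ONE-Glo is read after 30 min.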

[9] = qHTS assay to identify small molecule antagonists of the androgen receptor (AR) signaling pathway using the MDA cell line - cell viability counter screen (AID 743041; also: nearly all actives have a fitted effect of over 45% in size)
Method in brief: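 qHTS viability read-out; MDA-kb2 AR-luc; R1881-stimulated; 16 h exposure at 37C, 0% CO2; CellTiter-Fluor, 30 min; fluorescence intensity.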

[10] = target: Androgen receptor (Homo sapiens) (UniProt P10275); assay: qHTS assay to identify small molecule antagonists of the androgen receptor (AR) signaling pathway using the MDA cell line (AID 743042; also: nearly all actives have a fitted effect of over 55% in size)
Method in brief: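 MDA-kb2 cells (human breast carcinoma, stably carrying an MMTV-luciferase reporter responsive to AR and GR) were plated at 3,000 cells/well and preincubated 5 hr at 37C, then given compound plus R1881 agonist for 16 h. ONE-Glo luminescence was read.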

[11] = qHTS assay to identify small molecule antagonists of the thyroid receptor (TR) signaling pathway - cell viability counter screen (AID 743064); also: nearly all actives have a fitted effect of over 50% in size; also: potency is read from the fitted curve at half-maximal effect
Method in brief: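 GH3.TRE-Luc cells, 4 h pre-plating; cpd + T3 1 nM final; 37 °C 23.5 h; CellTiter-Fluor 30 min; fluorescence read.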

[12] = qHTS assay to identify small molecule antagonists of the thyroid receptor (TR) signaling pathway (AID 743065); also: nearly all actives have a fitted effect of over 55% in size; also: potency is read from the fitted curve at half-maximal effect
Method in brief: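 GH3.TRE-Luc rat pituitary cells carrying two TR response elements driving luciferase were plated for 4 h, given compound plus 1 nM T3 (final), and incubated 23.5 h at 37 C. ONE-Glo luminescence measured reporter inhibition; CellTiter-Fluor fluorescence tracked cytotoxicity.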

[13] = test system: thyroid hormone receptor (rat, GH3 cells); assay: qHTS assay to identify small molecule agonists of the thyroid receptor (TR) signaling pathway (AID 743066; calls by dose curve)
[14] = qHTS assay to identify small molecule antagonists of the estrogen receptor alpha (ER-alpha) signaling pathway - cell viability counter screen (AID 743074; calls by dose curve; also: nearly all actives have a fitted effect of over 45% in size)
[15] = qHTS assay to identify small molecule antagonists of the estrogen receptor alpha (ER-alpha) signaling pathway using the BG1 cell line - cell viability counter screen (AID 743081);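 also: compound given together with 17beta-estradiol as the ER stimulus; nearly all actives have a fitted effect of over 45% in size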
[16] = target: Aromatase (Homo sapiens) (UniProt P11511); assay: qHTS assay to identify aromatase inhibitors (AID 743083); also: nearly all actives have a fitted effect of over 55% in size; also: potency is read from the fitted curve at half-maximal effect
Sequence of Aromatase (Homo sapiens) (P11511 whole entry, looked up): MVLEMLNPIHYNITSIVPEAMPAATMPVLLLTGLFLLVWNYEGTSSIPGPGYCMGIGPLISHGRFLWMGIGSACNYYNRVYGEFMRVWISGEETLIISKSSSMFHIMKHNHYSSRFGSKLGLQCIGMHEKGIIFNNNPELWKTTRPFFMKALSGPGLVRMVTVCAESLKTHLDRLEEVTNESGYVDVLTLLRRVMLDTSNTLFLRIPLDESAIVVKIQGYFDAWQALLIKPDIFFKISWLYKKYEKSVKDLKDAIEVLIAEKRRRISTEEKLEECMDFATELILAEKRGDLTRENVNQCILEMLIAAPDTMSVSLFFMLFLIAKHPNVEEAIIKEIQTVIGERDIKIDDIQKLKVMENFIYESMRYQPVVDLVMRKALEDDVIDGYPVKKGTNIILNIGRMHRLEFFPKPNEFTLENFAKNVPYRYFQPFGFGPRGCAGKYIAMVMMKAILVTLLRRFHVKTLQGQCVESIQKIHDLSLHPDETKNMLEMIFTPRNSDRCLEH

[17] = target: Estrogen receptor (Homo sapiens) (UniProt P03372); assay: qHTS assay to identify small molecule antagonists of the estrogen receptor alpha (ER-alpha) signaling pathway (AID 743069; active = well fitted curve in the direction sought with a large enough effect in the signal ratio in the repeat runs, not every such curve was filed as active; the % refers to the signal ratio)
Sequence of Estrogen receptor (Homo sapiens) (P03372 whole entry, looked up): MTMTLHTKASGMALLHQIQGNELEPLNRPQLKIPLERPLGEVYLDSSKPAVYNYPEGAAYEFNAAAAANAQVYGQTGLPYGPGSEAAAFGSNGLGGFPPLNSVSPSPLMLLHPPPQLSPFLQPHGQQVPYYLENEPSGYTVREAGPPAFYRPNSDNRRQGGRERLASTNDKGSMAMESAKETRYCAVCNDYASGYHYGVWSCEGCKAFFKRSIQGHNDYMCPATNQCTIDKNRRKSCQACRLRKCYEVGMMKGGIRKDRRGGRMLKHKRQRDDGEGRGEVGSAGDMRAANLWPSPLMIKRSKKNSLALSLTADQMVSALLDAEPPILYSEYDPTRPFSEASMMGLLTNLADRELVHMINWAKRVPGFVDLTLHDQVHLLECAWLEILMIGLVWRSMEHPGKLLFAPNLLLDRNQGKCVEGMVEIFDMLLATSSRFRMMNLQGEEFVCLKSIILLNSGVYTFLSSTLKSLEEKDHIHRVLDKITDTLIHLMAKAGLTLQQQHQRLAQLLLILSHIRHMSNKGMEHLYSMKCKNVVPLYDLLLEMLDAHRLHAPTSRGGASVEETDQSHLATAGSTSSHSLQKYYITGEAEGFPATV
Method in brief: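 Screening used a UAS-driven beta-lactamase reporter integrated into HEK293 cells expressing ER-alpha, stimulated with 17beta-estradiol alongside test compounds over 18 hr at 37C; signal came from LiveBLAzer B/G FRET fluorescence.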

[18] = target: Estrogen receptor (Homo sapiens) (UniProt P03372); assay: qHTS assay to identify small molecule agonists of the estrogen receptor alpha (ER-alpha) signaling pathway (AID 743075; calls by dose curve)
[19] = target: Estrogen receptor (Homo sapiens) (UniProt P03372); assay: qHTS assay to identify small molecule agonists of the estrogen receptor alpha (ER-alpha) signaling pathway using the BG1 cell line (AID 743079); conditions: BG1Luc4E2 cells, ERE-luciferase agonist, 22 h; also: nearly all actives have a fitted effect of over 20% in size; also: potency is read from the fitted curve at half-maximal effect
[20] = qHTS assay to identify small molecule antagonists of the estrogen receptor alpha (ER-alpha) signaling pathway using the BG1 cell line (AID 743080; calls by dose curve;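 also: BG1 cells stimulated with 17beta-estradiol alongside compound; nearly all actives have a fitted effect of over 25% in size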; also: potency is read from the fitted curve at half-maximal effect)
Method in brief: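 BG1Luc4E2, endogenous ER-alpha, 4xERE-luc; 5 d charcoal-stripped FBS, phenol red free; 24 h plating; cpd + 17beta-estradiol 21.5 h, 37 C/5% CO2; CellTiter-Fluor viability 30 min, then ONE-Glo luciferase 30 min RT.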
% is scaled to controls: 0 for no effect and ±100 for the full control effect.

Cc1cnc[nH]1
inactive: Potency [1] | Potency [2] | Potency [3] | Potency [4] | Potency [5] | Potency [6] | outcome [7] | Potency [8] | Potency [9] | outcome [10] | Potency [11] | Potency [12] | Potency [13] | outcome [14] | Potency [15] | Potency [16]

CC(C)CP(=S)(S)CC(C)C
inactive: Potency [1] | Potency [9] | Potency [11] | Potency [12] | Potency [13] | Potency [17] | outcome [14] | Potency [18] | activation ([19]; at 70.3 µM (top of the series)) -12.9% | Potency [20] | Potency [15] | Potency [16]
active: Potency [2] 13.7 µM | Potency [3] 13.7 µM | Potency [4] 8.63 µM | Potency [5] 17.4 µM

COc1cc(OC)nc(Sc2cccc(Cl)c2C(=O)O)n1
inactive: Potency [1] | Potency [2] | Potency [3] | Potency [4] | Potency [5] | Potency [9] | Potency [11] | Potency [12] | Potency [13] | outcome [14] | Potency [15] | Potency [16]

CCCCOC(=O)[C@@H](C)Oc1ccc(Oc2ccc(C#N)cc2F)cc1
active: Potency [2] 34.2 µM | Potency [3] 30.5 µM | Potency [4] 43 µM
inactive: Potency [1] | Potency [5] | Potency [9] | Potency [11] | Potency [13] | outcome [14] | Potency [18] | activation ([19]; at 70.3 µM (top of the series)) -4.38% | Potency [20] | Potency [15] | Potency [16]

COc1cc(OC)nc(NC(=O)NS(=O)(=O)c2ncccc2OCC(F)(F)F)n1
inactive: Potency [1] | Potency [2] | Potency [3] | Potency [4] | Potency [5] | Potency [9] | Potency [17] | outcome [14] | Potency [18] | Potency [20] | Potency [15] | Potency [16]

CCCCCCBr
inactive: Potency [1] | Potency [2] | Potency [3] | Potency [4] | Potency [5] | Potency [9] | Potency [11] | Potency [13] | outcome [14] | Potency [15] | Potency [16]

CCCCOP(=O)(O)OCCCC
active: Potency [19] 24.3 µM
inactive: Potency [1] | Potency [2] | Potency [3] | Potency [4] | Potency [6] | outcome [7] | Potency [8] | Potency [9] | outcome [10] | Potency [11] | Potency [12] | Potency [13] | Potency [17] | outcome [14] | Potency [20] | Potency [15] | Potency [16]

CCCCc1ccc(O)cc1
inactive: Potency [1] | Potency [2] | Potency [3] | Potency [4] | Potency [5] | Potency [11] | Potency [13] | Potency [17] | outcome [14] | Potency [18] | activation ([19]; at 70.3 µM (top of the series)) 12.6% | Potency [20] | Potency [15]

CN1CCC(O)(c2ccc(F)cc2)C(C(=O)c2ccc(F)cc2)C1 (stereo not given)
active: Potency [2] 9.44 µM | Potency [3] 13.3 µM | Potency [4] 13.3 µM | Potency [11] 21.1 µM | Potency [12] 26.6 µM
inactive: Potency [1] | Potency [5] | Potency [13] | outcome [14] | Potency [15] | Potency [16]

O=C1OC(c2ccc(O)c(S(=O)(=O)O)c2)(c2ccc(O)c(S(=O)(=O)O)c2)c2c(Br)c(Br)c(Br)c(Br)c21
inactive: Potency [1] | Potency [2] | Potency [3] | Potency [4] | Potency [5] | Potency [9] | Potency [11] | Potency [13] | Potency [17] | outcome [14] | Potency [18] | activation ([19]; at 70.3 µM (top of the series)) -0.304% | Potency [20] | Potency [16]

NC(=O)c1cc([N+](=O)[O-])cc([N+](=O)[O-])c1
inactive: Potency [1] | Potency [2] | Potency [3] | Potency [4] | Potency [9] | Potency [11] | Potency [12] | Potency [13] | Potency [17] | outcome [14] | Potency [18] | Potency [20] | Potency [15] | Potency [16]

COC(=O)C(c1ccccc1)C1CCCCN1 (stereo not given)
inactive: Potency [1] | Potency [2] | Potency [3] | Potency [4] | Potency [6] | outcome [7] | Potency [8] | Potency [9] | outcome [10] | Potency [11] | Potency [12] | Potency [13] | Potency [17] | outcome [14] | Potency [18] | activation ([19]; at 70.3 µM (top of the series)) 2.44% and -6.09% | Potency [20] | Potency [15] | Potency [16]

C[C@@H]1CN(C2CCC(C#N)(c3ccc(F)cc3)CC2)CC[C@]1(C(=O)O)c1ccccc1 (stereo not given in full)
inactive: Potency [1] | Potency [2] | Potency [3] | Potency [4] | Potency [9] | Potency [11] | Potency [12] | Potency [13] | Potency [17] | outcome [14] | Potency [18] | activation ([19]; at 32.5 µM (top of the series)) -0.22% | Potency [20] | Potency [15] | Potency [16]

CC(=O)CCc1ccc2c(c1)OCO2
inactive: Potency [1] | Potency [2] | Potency [3] | Potency [4] | Potency [5] | Potency [9] | Potency [11] | Potency [17] | outcome [14] | Potency [18] | activation ([19]; at 70.3 µM (top of the series)) 24.9% | Potency [20] | Potency [15] | Potency [16]

Cc1ccccc1CO[C@@H]1C[C@@]2(C(C)C)CC[C@]1(C)O2
inactive: Potency [1] | Potency [6] | outcome [7] | Potency [8] | Potency [9] | Potency [11] | Potency [13] | outcome [14] | Potency [15]
active: Potency [2] 43.3 µM | Potency [3] 48.6 µM | Potency [4] 54.5 µM

C=C(C)CN(CC)c1c([N+](=O)[O-])cc(C(F)(F)F)cc1[N+](=O)[O-]
inactive: Potency [1] | Potency [2] | Potency [3] | Potency [4] | Potency [5] | Potency [9] | Potency [12] | Potency [13] | Potency [17] | outcome [14] | Potency [18] | activation ([19]; at 70.3 µM (top of the series)) 11.3% | Potency [15] | Potency [16]

COP(N)(=S)Oc1ccccc1C(=O)OC(C)C (stereo not given)
inactive: Potency [1] | Potency [2] | Potency [3] | Potency [4] | Potency [6] | outcome [7] | Potency [8] | Potency [9] | outcome [10] | Potency [12] | Potency [13] | Potency [17] | outcome [14] | Potency [18] | Potency [20] | Potency [15] | Potency [16]

CC1=C(C(=O)Nc2ccccc2)S(=O)(=O)CCO1
inactive: Potency [1] | Potency [5] | Potency [13] | Potency [17] | outcome [14] | Potency [18] | Potency [15]
active: Potency [2] 15.3 µM | Potency [3] 15.3 µM | Potency [4] 17.2 µM | Potency [11] 30.6 µM | Potency [20] 76.9 µM | Potency [16] 48.5 µM
